Experimental findings from PMC7862700, “An all-to-all approach to the identification of sequence-specific readers for epigenetic DNA modifications on cytosine” are described below.

Assay in all cases: DAPPL (digital affinity profiling via proximity ligation, sequencing); 10 mM Tris-HCl pH 7.5, 50 mM NaCl, 1 mM DTT, 4% glycerol, room temperature, 30 min; GST-TFs on glutathione beads, 16-mer random dsDNA library, 0.1% formaldehyde crosslink after washing; high values mean tight binding
One test concerns the target T1, FEV (Homo sapiens, UniProt Q99581 1-238).
T1 sequence: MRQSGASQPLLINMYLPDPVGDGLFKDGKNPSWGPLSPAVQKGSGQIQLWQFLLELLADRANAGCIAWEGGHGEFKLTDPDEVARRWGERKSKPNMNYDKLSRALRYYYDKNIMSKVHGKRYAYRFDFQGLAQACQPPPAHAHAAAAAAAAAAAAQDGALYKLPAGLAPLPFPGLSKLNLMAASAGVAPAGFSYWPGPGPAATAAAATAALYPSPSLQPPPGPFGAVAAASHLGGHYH
Particulars: protein: recombinant; tags: N-terminal GST; dsDNA, one strand shown. The essentials: (§1)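 Beads coated with glutathione captured GST-fused human transcription factors that had been expressed in yeast, and the factors were then given DNA barcodes and pooled with a tag-only sample. The pools were incubated with 200 nmole of a random double-stranded 16-mer DNA library in Tris/NaCl/DTT/glycerol buffer for 30 min at room temperature, washed, crosslinked with 0.1% formaldehyde and proximity-ligated with BsaI/T4 ligase at 37 °C for 1 h. PCR amplification and Illumina NextSeq500 sequencing came last. Binding signal is each hexamer's read frequency for a factor divided by its frequency for the tag-only sample.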

The target of another test is ETV5 (Homo sapiens, UniProt P41161 1-510). Particulars: protein: recombinant; tags: N-terminal GST; dsDNA, one strand shown. The method, boiled down: as §1
Sequence of ETV5 (P41161 whole entry): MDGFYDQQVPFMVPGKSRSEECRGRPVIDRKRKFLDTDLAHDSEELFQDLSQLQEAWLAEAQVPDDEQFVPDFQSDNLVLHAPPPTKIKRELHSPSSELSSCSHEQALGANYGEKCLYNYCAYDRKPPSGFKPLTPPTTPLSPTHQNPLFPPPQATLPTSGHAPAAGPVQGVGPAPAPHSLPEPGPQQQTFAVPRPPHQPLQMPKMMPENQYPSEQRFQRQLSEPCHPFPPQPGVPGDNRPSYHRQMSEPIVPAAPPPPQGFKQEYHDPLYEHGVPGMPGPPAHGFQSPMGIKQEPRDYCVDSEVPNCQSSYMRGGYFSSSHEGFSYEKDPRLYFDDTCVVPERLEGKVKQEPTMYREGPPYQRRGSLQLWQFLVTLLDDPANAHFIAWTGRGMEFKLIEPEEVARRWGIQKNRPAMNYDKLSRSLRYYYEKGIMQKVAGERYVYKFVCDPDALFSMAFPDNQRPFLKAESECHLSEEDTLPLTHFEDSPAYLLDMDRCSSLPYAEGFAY
A further test addresses HSF1 (Homo sapiens, UniProt Q00613 1-529). Conditions: protein: recombinant; tags: N-terminal GST; chain copies: 3; dsDNA, one strand shown. The essentials: as §1
The target in another test is T2, SPIC (Homo sapiens, UniProt Q8N5J4 1-248).
T2 sequence: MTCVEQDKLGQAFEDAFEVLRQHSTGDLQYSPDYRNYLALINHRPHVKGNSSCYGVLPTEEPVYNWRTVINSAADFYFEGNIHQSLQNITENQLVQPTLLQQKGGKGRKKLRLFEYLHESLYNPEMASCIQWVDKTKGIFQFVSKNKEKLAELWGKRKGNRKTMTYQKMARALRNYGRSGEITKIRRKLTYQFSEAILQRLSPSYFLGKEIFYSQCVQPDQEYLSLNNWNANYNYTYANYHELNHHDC
Particulars: protein: recombinant; tags: N-terminal GST; dsDNA, one strand shown. The essentials: as §1

For a further test, the target named is ELF4 (Homo sapiens, UniProt Q99607 1-663). Particulars: protein: recombinant; tags: N-terminal GST; dsDNA, one strand shown. The method, boiled down:
as §1

The target in the next test is T3, ELK4 (Homo sapiens, UniProt P28324-2 1-405).
T3 sequence: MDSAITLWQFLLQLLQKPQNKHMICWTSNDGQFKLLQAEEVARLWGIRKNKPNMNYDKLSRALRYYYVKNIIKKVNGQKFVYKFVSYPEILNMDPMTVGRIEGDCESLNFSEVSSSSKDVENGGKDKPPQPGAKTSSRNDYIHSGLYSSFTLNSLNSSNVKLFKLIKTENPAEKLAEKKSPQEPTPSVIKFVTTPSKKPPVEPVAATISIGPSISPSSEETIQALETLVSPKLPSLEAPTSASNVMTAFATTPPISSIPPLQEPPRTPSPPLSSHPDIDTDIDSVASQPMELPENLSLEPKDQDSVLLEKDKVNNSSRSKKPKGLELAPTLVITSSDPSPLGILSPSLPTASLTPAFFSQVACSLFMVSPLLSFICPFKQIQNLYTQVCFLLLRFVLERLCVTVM
Particulars: protein: recombinant; tags: N-terminal GST; dsDNA, one strand shown. The method, boiled down:
as §1

The target of the next test is T4, ETV2 (Homo sapiens, UniProt O00321 1-342).
T4 sequence: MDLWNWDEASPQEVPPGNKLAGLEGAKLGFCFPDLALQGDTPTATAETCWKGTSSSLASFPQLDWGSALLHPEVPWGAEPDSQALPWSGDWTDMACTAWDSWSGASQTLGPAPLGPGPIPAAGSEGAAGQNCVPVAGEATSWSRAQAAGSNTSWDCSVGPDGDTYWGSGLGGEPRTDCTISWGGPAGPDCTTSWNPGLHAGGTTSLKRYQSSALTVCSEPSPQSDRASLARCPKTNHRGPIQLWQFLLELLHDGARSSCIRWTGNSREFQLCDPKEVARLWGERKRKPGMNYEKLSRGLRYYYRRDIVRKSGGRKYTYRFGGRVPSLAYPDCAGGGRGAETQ
Conditions: protein: recombinant; tags: N-terminal GST; dsDNA, one strand shown. The essentials: as §1

The target of the next test is T5, ELF3 (Homo sapiens, UniProt P78545 1-371).
T5 sequence: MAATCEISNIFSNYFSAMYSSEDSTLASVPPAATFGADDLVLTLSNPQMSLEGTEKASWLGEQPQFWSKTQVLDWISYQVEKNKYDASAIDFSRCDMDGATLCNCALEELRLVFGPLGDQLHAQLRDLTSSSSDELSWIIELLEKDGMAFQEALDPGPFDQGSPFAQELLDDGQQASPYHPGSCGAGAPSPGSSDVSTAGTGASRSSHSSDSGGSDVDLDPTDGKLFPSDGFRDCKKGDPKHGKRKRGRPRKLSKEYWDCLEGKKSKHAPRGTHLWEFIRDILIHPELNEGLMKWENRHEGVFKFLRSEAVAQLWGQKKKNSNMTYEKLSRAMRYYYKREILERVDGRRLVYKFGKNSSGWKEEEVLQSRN
Conditions: protein: recombinant; tags: N-terminal GST; dsDNA, one strand shown. The essentials:
as §1

Another test addresses CRX (Homo sapiens, UniProt O43186 1-299). Particulars: protein: recombinant; tags: N-terminal GST; dsDNA, one strand shown. The essentials: as §1
For the next test, the target named is ETV1 (Homo sapiens, UniProt P50549 1-477). Conditions: protein: recombinant; tags: N-terminal GST; dsDNA, one strand shown. The essentials:
as §1

The target of a further test is T6, ERF (Homo sapiens, UniProt P50548 1-548).
T6 sequence: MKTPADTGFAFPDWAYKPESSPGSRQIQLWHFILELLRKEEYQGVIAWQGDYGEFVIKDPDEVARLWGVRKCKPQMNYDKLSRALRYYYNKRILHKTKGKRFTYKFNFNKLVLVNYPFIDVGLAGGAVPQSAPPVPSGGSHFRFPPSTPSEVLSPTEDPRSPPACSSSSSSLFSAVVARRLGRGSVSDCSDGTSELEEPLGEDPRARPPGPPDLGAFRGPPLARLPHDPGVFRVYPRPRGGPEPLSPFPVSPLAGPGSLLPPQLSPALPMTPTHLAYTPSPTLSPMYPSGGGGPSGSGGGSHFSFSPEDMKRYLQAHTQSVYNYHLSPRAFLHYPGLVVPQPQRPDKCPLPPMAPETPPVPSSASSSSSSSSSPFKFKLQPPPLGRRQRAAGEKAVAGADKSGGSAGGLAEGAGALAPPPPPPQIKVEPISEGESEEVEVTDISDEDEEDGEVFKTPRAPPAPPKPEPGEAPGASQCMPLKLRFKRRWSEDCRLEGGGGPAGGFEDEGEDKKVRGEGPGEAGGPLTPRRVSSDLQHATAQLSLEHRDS
Particulars: protein: recombinant; tags: N-terminal GST; dsDNA, one strand shown. The method, boiled down: as §1

Another test deals with T7, ETV3L (Homo sapiens, UniProt Q6ZN32 1-361).
T7 sequence: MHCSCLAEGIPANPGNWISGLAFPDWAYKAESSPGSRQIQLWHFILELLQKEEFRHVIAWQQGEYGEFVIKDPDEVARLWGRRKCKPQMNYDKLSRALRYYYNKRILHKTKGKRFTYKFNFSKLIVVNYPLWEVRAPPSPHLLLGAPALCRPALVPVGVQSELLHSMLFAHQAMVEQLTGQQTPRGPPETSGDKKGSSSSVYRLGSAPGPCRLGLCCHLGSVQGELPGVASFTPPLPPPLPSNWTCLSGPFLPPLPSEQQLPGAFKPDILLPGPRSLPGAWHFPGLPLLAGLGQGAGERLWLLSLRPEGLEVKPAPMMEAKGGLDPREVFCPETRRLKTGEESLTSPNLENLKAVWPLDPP
Particulars: protein: recombinant; tags: N-terminal GST; dsDNA, one strand shown. The essentials:
as §1

The next test concerns the target T8, ETS2 (Homo sapiens, UniProt P15036 1-469).
T8 sequence: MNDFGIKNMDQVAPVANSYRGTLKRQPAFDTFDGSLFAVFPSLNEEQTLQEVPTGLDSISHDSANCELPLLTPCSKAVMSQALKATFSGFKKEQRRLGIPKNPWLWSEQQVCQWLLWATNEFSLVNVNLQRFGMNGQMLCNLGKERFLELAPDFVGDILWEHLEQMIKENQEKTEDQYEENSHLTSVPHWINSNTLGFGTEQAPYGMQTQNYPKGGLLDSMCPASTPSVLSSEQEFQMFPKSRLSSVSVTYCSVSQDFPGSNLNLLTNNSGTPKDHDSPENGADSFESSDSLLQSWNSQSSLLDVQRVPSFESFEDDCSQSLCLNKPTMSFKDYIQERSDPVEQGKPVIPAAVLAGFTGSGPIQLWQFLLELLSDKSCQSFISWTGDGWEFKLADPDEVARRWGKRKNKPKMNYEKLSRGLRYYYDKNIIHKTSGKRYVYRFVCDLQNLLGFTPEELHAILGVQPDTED
Particulars: protein: recombinant; tags: N-terminal GST; dsDNA, one strand shown. The method, boiled down: as §1

A further test concerns the target T9, SPDEF (Homo sapiens, UniProt O95238 1-335).
T9 sequence: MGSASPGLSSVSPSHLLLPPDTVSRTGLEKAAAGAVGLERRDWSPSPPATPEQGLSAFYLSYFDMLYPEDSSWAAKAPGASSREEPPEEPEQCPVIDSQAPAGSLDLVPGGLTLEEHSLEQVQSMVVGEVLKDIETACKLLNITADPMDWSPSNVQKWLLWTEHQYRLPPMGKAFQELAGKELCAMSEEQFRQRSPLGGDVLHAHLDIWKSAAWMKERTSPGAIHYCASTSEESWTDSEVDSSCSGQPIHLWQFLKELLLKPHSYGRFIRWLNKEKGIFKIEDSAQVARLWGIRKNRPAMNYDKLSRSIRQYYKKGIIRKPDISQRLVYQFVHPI
Conditions: protein: recombinant; tags: N-terminal GST; dsDNA, one strand shown. The method, boiled down: as §1

A further test has as its target T10, ETV7 (Homo sapiens, UniProt Q9Y603 1-341).
T10 sequence: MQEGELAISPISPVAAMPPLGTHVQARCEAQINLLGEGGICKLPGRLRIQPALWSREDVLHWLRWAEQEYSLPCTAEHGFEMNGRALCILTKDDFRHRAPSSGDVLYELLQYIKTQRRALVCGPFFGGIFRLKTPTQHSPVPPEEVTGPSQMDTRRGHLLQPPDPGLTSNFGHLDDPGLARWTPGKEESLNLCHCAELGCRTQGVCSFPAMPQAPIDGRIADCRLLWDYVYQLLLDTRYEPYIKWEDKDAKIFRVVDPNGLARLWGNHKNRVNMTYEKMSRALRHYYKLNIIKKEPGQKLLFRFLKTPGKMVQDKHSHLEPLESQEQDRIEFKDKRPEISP
Conditions: protein: recombinant; tags: N-terminal GST; dsDNA, one strand shown. The method, boiled down:
as §1

The target of another test is T11, ELF5 (Homo sapiens, UniProt Q9UKW6-2 1-255).
T11 sequence: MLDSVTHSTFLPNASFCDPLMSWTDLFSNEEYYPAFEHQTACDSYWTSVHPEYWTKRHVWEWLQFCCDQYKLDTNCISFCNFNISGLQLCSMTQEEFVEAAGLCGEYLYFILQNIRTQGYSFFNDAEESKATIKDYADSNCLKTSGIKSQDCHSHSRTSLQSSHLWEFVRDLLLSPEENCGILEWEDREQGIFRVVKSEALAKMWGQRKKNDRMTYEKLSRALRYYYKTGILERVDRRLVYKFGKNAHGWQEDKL
Conditions: protein: recombinant; tags: N-terminal GST; dsDNA, one strand shown. The method, boiled down:
as §1

A further test addresses T12, ETV3 (Homo sapiens, UniProt P41162-2 1-143).
T12 sequence: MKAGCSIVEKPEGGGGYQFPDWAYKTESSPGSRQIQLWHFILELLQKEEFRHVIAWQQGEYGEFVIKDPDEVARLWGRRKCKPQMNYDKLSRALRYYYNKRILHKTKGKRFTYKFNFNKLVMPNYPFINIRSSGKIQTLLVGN
Conditions: protein: recombinant; tags: N-terminal GST; dsDNA, one strand shown. The essentials:
as §1

Another test concerns the target ETV6 (Homo sapiens, UniProt P41212 1-452). Particulars: protein: recombinant; tags: N-terminal GST; dsDNA, one strand shown. The method, boiled down:
as §1

Sequence of ELF4 (Q99607 whole entry): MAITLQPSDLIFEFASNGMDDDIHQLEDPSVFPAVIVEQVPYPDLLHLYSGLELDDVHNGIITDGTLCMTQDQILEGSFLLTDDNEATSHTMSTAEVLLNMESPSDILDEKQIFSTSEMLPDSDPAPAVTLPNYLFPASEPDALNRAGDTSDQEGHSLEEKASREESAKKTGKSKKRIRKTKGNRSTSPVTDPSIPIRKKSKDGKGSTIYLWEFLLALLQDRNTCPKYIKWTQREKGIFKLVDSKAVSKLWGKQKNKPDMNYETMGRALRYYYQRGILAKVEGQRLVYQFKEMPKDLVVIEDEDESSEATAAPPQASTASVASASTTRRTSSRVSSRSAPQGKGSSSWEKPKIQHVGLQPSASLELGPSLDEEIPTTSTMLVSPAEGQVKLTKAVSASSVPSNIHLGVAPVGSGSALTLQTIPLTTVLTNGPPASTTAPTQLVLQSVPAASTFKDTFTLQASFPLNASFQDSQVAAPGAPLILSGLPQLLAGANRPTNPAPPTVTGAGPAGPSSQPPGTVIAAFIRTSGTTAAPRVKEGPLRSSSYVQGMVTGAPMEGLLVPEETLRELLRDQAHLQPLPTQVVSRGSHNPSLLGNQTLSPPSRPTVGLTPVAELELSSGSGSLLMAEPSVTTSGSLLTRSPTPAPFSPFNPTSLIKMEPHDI
Sequence of ETV6 (P41212 whole entry): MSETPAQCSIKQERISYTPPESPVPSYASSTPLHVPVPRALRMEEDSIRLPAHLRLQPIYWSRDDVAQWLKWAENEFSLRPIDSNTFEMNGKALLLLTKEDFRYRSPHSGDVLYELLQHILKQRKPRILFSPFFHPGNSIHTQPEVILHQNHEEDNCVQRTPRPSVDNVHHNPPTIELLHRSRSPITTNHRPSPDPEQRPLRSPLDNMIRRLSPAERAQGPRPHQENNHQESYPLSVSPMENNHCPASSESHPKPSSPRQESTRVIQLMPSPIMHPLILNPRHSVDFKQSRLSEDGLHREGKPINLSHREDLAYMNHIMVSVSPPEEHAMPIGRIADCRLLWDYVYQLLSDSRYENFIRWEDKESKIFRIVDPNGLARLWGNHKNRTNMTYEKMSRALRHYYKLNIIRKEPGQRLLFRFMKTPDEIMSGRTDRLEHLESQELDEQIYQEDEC
Sequence of CRX (O43186 whole entry): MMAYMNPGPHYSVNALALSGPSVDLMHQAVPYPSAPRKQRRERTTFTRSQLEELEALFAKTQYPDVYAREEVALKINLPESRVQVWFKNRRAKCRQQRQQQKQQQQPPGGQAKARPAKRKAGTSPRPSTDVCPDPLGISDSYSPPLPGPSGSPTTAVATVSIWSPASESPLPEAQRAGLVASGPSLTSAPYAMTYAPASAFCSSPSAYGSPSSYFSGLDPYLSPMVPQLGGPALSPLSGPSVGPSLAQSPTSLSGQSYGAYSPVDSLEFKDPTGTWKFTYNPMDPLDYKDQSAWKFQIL
Sequence of ETV1 (P50549 whole entry): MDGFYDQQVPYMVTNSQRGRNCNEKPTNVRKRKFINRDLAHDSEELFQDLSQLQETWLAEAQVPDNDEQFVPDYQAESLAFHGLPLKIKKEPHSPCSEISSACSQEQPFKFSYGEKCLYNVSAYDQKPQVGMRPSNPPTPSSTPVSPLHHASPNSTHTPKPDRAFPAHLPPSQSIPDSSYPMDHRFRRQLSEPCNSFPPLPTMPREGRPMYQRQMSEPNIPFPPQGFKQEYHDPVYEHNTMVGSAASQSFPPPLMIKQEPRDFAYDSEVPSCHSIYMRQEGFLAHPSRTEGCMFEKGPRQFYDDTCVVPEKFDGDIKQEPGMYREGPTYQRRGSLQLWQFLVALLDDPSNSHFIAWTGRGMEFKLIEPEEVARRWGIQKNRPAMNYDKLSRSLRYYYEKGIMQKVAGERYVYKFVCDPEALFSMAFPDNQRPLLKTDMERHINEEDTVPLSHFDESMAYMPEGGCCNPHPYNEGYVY
Sequence of HSF1 (Q00613 whole entry): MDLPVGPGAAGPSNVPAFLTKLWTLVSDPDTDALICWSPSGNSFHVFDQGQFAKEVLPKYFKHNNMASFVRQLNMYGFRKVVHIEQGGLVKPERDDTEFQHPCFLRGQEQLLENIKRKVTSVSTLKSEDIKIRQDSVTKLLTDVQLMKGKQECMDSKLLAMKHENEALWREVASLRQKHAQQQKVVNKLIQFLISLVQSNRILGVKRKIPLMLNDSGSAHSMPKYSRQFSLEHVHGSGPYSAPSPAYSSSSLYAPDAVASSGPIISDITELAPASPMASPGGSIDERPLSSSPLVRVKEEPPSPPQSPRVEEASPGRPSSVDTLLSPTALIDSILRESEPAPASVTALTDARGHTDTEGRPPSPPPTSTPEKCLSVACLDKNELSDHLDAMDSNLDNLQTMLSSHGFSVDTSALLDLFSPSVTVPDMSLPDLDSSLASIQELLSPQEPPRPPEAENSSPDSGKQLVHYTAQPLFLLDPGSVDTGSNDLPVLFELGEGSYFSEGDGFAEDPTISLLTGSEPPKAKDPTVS

For CTAATC, the binding signal with FEV is 1.33 fold enrichment (6-mer frequency, TF over GST control); in the test with ETV5, 1.32 fold enrichment (6-mer frequency, TF over GST control); with HSF1, 3.22 fold enrichment (6-mer frequency, TF over GST control); in the test with SPIC it was 1.41 fold enrichment (6-mer frequency, TF over GST control); with ELF4, 1.42 fold enrichment (6-mer frequency, TF over GST control); with ELK4, 1.35 fold enrichment (6-mer frequency, TF over GST control). Also, the binding signal with ETV2 was 1.41 fold enrichment (6-mer frequency, TF over GST control); with ELF3, 1.56 fold enrichment (6-mer frequency, TF over GST control); with CRX, 5.33 fold enrichment (6-mer frequency, TF over GST control); with ETV1, 1.49 fold enrichment (6-mer frequency, TF over GST control); in the test with ERF, 1.31 fold enrichment (6-mer frequency, TF over GST control); with ETV3L it was 1.34 fold enrichment (6-mer frequency, TF over GST control). In addition, the binding signal with ETS2 is 1.32 fold enrichment (6-mer frequency, TF over GST control); with SPDEF it was 1.34 fold enrichment (6-mer frequency, TF over GST control); with ETV7 it was 1.41 fold enrichment (6-mer frequency, TF over GST control); in the test with ELF5, 1.33 fold enrichment (6-mer frequency, TF over GST control); with ETV3, 1.32 fold enrichment (6-mer frequency, TF over GST control); with ETV6 it was 1.35 fold enrichment (6-mer frequency, TF over GST control).
